Data from PubChem BioAssay.

assay: viability profiling in RPMI8226 myeloma cells – cell-based, resazurin fluorescence, basal, 24 h, PK04 Diversity Set, profiling panel (AID 1180); conditions: higher = more signal;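 also: RPMI8826 multiple myeloma cell line at 5000 cells per well; test concentration not given here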

First: CC(=O)c1ccc(C(O)C2C=CC3C(=O)N(c4ccccc4)C(=O)C3N2Nc2ccc(C(C)C)cc2)cc1 (centres undefined)
Second: CCC(CC)C(O)C1C=CC2C(=O)N(c3ccccc3)C(=O)C2N1Nc1ccccc1F (centres undefined)
The z-score of the first is lower: -0.721 for the first, 0.181 for the second.

Compared with `COc1ccccc1CN1C(=O)c2ccccc2[C@](Cc2ccccc2I)(C(=O)NCC(C)C)[C@@H]1c1ccc(CO)cc1`, `CCCNC(=O)[C@@]1(Sc2ccc(C)cc2)CC(=O)N(Cc2ccccc2Cl)[C@@H]1c1ccc(CO)cc1I` is lower in z-score: 1.11 for the first, -1.28 for the second.

Compared with `C=CCNC(=O)[C@H]1[C@@H]2C(=O)O[C@@H](c3ccccc3)[C@@H](c3ccccc3)N2[C@@H](c2ccc(OCCO)cc2)[C@]12C(=O)Nc1ccc(C#CC3(O)CCCCCC3)cc12`, `COC(=O)C(CC#Cc1ccc2c(c1)[C@]1(C(=O)N2)[C@H](c2ccccc2OCCO)N2[C@H](c3ccccc3)[C@H](c3ccccc3)OC(=O)[C@H]2[C@@H]1C(=O)N1CCc2cc(OC)c(OC)cc2C1)C(=O)OC` is higher in z-score: -0.987 for the first, -0.918 for the second.

Going from `[N-]=[N+]=Nc1ccccc1C[C@@]1(C(=O)NCC(O)CO)N=C(c2ccc(OCCCO)cc2)O[C@@H]1c1ccccc1` (some centres undefined) to `[N-]=[N+]=Nc1ccccc1[C@@H]1OC(c2ccc(OCCCO)cc2)=N[C@]1(CCS(=O)(=O)c1ccccc1)C(=O)NCC(O)CO` (some centres undefined), the z-score falls from 0.0762 to -0.315.

First: CCOC(=O)c1cn(C[C@H](Cc2ccccc2)NC(=O)N[C@H](CO)CCc2oc(C(C)=O)c(C(=O)OC)c2C(=O)OC)nn1
Second: C=C(CCCC)C(=O)CC[C@H](OC(=O)c1ccccc1-c1ccccc1C(=O)O)c1ccc(OCCO)cc1
The z-score of the first is lower: -0.458 for the first, 0.147 for the second.

Going from `Cc1ccc(S[C@]2(C(=O)NCCCN(C)C)CC(=O)N(Cc3ccccc3C(F)(F)F)[C@@H]2c2ccc(CO)cc2I)cc1` to `Cc1ccc(S[C@]2(C(=O)NC3CC3)CC(=O)N(C(C)C)[C@@H]2c2ccc(CO)cc2I)cc1`, the z-score falls from -1.42 to -2.37.

Compared with `COCCOC(=O)N1C(=O)[C@@]2(c3cc(C#CCNC(N)=O)ccc31)[C@H](C(=O)Nc1nc3ccccc3s1)[C@H]1C(=O)O[C@H](c3ccccc3)[C@H](c3ccccc3)N1[C@@H]2c1ccccc1OCCO`, `COc1ccc([Si](C)(C)[C@H]2[C@H](CC(=O)N3CCC[C@H]3CO)O[C@@]3(C(=O)N(Cc4ccc(N5CCCCC5=O)cc4)c4ccccc43)[C@@H]2C)cc1` is higher in z-score: -1.01 for the first, -0.171 for the second.

First: COc1cc(CO)cc(I)c1O[C@H]1C=C(C(=O)NCCO)C[C@@H]2O[C@H]12
Second: C=CC1c2cc(O)c(OC)cc2CCN1C (centres undefined)
The z-score of the first is higher: -0.408 for the first, -1.16 for the second.

Compared with `CC(=O)NCCCC[C@@H]1NC(=O)[C@H]2C[C@@H](C(=O)NCCCCCCNC(=O)CS)[C@@H](c3cccc(OCCO)c3)N2C1=O`, `CN1C(=O)C2C(C1=O)C1C=C(CCCO)C2C(C2CC2)N1Cc1cccc(OC(F)(F)F)c1` (centres undefined) is higher in z-score: -0.737 for the first, -0.615 for the second.

First: C=CC[C@@]1(C(=O)OC)N=C(c2ccc(OCCCO)cc2)O[C@@H]1c1ccccc1N=[N+]=[N-]
Second: COC(=O)[C@@]1(Cc2ccc(OC)cc2)[C@H]2c3cc(C(=O)N4CCCC4)n(CCn4cc([N+](=O)[O-])nc4C)c3C[C@H]2CN1C(=O)c1ccccc1
The z-score of the first is higher: -0.937 for the first, -1.65 for the second.

Compared with `COC(=O)[C@@]1(Cc2ccc(F)cc2)[C@H]2c3cc(C(=O)N(C)C)n(C)c3C[C@H]2CN1C(=O)c1ccccc1`, `Cc1ccc(F)cc1S(=O)(=O)N[C@H]1CCN(Cc2ccc(OC(C)C)cc2)C1` is lower in z-score: -0.521 for the first, -1.19 for the second.

First: O=C(NC1CC1)[C@@H]1c2ccccc2C(=O)N(Cc2cc(C(F)(F)F)cc(C(F)(F)F)c2)[C@H]1c1ccc(CO)cc1
Second: COCC(=C=CC[C@H](O)c1ccccc1OCCO)C[C@H](O)COCc1ccccc1
The z-score of the first is lower: 0.51 for the first, 0.623 for the second.
